Experimental findings from PubChem BioAssay AID485364 (National Center for Advancing Translational Sciences (NCATS), 2010) are described below.

Molecules are shown by their SMILES. In all, about 360,000 compounds went through this assay and about 11,000 (3.1%) were called active. Inconclusive results (about 4%) are left out. The call rests on the fitted dose curve; in most records, active means well fitted inhibition curve with a large enough effect; inconclusive means small, poorly fitted or top-dose-only effect; inactive means no such curve, though single readings can be large or run the other way. Shown is part of a subset that was picked to be rich in actives. A call without a number means that no potency is given here.
Potency means the concentration at half of the fitted maximal effect.

The target of this assay is Schistosoma mansoni thioredoxin glutathione reductase (TGR) (UniProt Q962Y6). The assay can be described thus: qHTS Assay for the Inhibitors of Schistosoma Mansoni Peroxiredoxins. Further: nearly all actives have a fitted effect of over 60% in size. To be noted: purified TGR, DTNB reduction, TNB absorbance 405 nm; series mostly up to 114 µM. From the text:
Schistosomiasis is a major neglected tropical disease that currently affects over 200 million. It is caused by different species of flatworms, such as Schistosoma mansoni. Over the last century, drugs to treat the disease have evolved from potassium antimonyl tartrate, artemisinin, oxamniquine, to praziquantel, with praziquantel remaining the universally-used single drug of choice over the past three decades. However, transmission rates have changed little with praziquantel, and there is evidence for the development of drug resistant parasites. Because there is currently no suitable alternative therapy available, there is an urgent need to identify new targets and drugs for schistosomiasis treatment. Thioredoxin glutathione reductase (TGR), one uniquely positioned S. mansoni enzyme, has been identified as a major component of the worms' distinct and compressed antioxidant "firewall". TGR is a multifunctional enzyme that catalyzes the interconversion between reduced and oxidized forms of both glutathione (GSH) and thioredoxins, thus making it an attractive new antiparasitic target. Recently, a quantitative high-throughput screen of the NIH Molecular Libraries Small Molecule Repository (MLSMR, ~71K at the time of the screen in 2007) was performed using an assay that targeted both TGR and peroxiredoxin2 (Prx2, an H2O2-reducing enzymatic component of the S. mansoni redox "firewall") by following the decrease of NADPH fluorescence. […] Additional mechanistic link between exogenous NO donation and parasitic injury for the oxadiazole-2-oxide class of compounds was also expanded and better defined. Although the screen addressed both TGR and Prx2, the assay required post-screen target deconvolution for further characterization of the actives. In addition, the fluorescence assay was also subject to fluorescence interference from compound library members. We have developed a 1536-well-based kinetic HTS assay to address TGR alone. The assay followed the reduction of 5, 5'-dithiobis (2-nitrobenzoic acid) (DTNB) (Ellman's reagent) by NADPH and measured the increase in absorbance at 412 nm of the reaction product, TNB. […] This assay format can be used to screen the current MLSMR collection (with >300K compounds available) to find novel TGR inhibitors. Furoxan is a good choice to serve as a positive control in the primary HTS assay.
Three microliters of reagents (100 uM NADPH and 20 nM TGR or 100 uM NADPH as no-enzyme control) were dispensed into 1,536-well black clear-bottomed plates. Compounds (23 nL) were transferred via Kalypsys pin tool equipped with 1536-pin array (10 nL slotted pins, V&P Scientific, San Diego, CA). The plates were then be incubated for 15 min at room temperature, and 1 uL aliquot of 500 uM NADPH were added, immediately followed by a 1 uL aliquot of 15 mM DTNB to start the reaction. The plate was transferred to a ViewLux high-throughput CCD imager (Perkin-Elmer, Wellesley, MA) where kinetic measurements of the TNB absorbance were acquired using a 405 excitation filter. Throughout the screen, reagent bottles and all liquid lines were made light-tight to minimize reagent degradation. All screening operations were performed on a fully integrated robotic system (Kalypsys, San Diego, CA) containing one RX-130 and two RX-90 anthropomorphic robotic arms (Staubli, Duncan, SC). Library plates were screened starting from the lowest and proceeding to the highest concentration, and a "double-dipping" step of the highest concentration was required to access higher concentrations of compounds. Vehicle-only plates, with DMSO being pin-transferred to the entire column 5-48 compound area, were inserted uniformly at the beginning and the end of each library in order to monitor for and record any shifts in the background, which can be affected by reagent dispensers or loss in enzyme activity overtime. […]
`CCn1c(CNC(=O)c2ccc(OC)c(OC)c2)nnc1SCC(=O)Nc1ccccc1`: the Potency result was “inactive”.

Regarding `COC(=O)c1c(NC(=O)CCCOc2ccccc2)sc2c1CCC(C)C2` (centres undefined), the Potency result was “inactive”. For `COc1ccc(CNc2nc(-c3ccc(Cl)cc3)nn2C(=O)c2ccccc2)cc1`, the Potency result was “inactive”. For the molecule `COc1ccc(N2C(=O)/C(=C/c3ccco3)C(=O)NC2=S)cc1`, the Potency was 14.1 µM (active). For `COc1ccc(CNC(=O)Cn2nnc(-c3ccc(S(C)(=O)=O)cc3)n2)cc1`, the Potency entry was “inactive”. On to `CCOC(=O)c1cc2n(c1N)-c1ccccc1C2=O`, for which the Potency was 31.6 µM (active). With `O=C(NCc1ccco1)c1nc2ncccn2n1` the entry was “inactive”; with `COc1cccc(C(=O)NCC(=O)OCc2cc(=O)n3ccsc3n2)c1`, “inactive”; with `COc1ccc(C)cc1Nc1nc2ccccc2c2nnc(C)n12`, “inactive”.

Take `O=C1C(=O)N(CCN2CCOCC2)C(c2cccc(Cl)c2)/C1=C(/O)c1ccc2c(c1)OCO2` (centres undefined): the Potency was 50.1 µM (active). With `COC(=O)C1=C(c2ccccc2)c2ccccc2S(=O)(=O)N1CC(=O)Nc1ccccc1C(F)(F)F` the entry was “inactive”; with `Cc1ccc(-c2cc(C(=O)NC3CCN(Cc4ccccc4)CC3)c3ccccc3n2)cc1`, “inactive”. With `COc1ccccc1CNc1nc2ccc(Cl)cc2n2cnnc12` the entry was “inactive”; with `Cc1cc(C)c2c(=O)[nH]c(SCC(=O)Nc3ccc(Br)cc3)nc2n1`, “inactive”; with `Fc1cccc(Cl)c1CSc1ccc(-c2ccco2)nn1`, 17.8 µM (active). As to `CCOc1ccccc1NS(=O)(=O)c1c[nH]c(C(=O)OC)c1`, the Potency result is “inactive”. For the molecule `CCOC(=O)c1[nH]c(C)c(CCC(=O)N2CCN(c3ccccc3)CC2)c1C`, the Potency result is “inactive”. `CCCOc1ccc(NC(=O)CC2C(=O)N(C)C(=S)N2Cc2ccc3c(c2)OCO3)cc1` (centres undefined): the Potency result was “inactive”.

Turning to `CC(CNC(=O)c1nnc(Cc2cccc(F)c2)o1)c1ccccc1` (centres undefined), the Potency entry was “inactive”. Regarding `COc1ccc(-c2[nH]c3c(c2-c2c(-n4cccc4)n(C)c(=O)n(C)c2=O)c(=O)n(C)c(=O)n3C)cc1`, the Potency result is “inactive”. In the case of `Cc1cccc(NC(=O)C2CCCN2S(=O)(=O)c2cccc3nsnc23)c1C` (centres undefined), the Potency result is “inactive”. For `COC(=O)C(NC(C)=O)(Nc1nc2c(s1)CCCC2)C(F)(F)F` (centres undefined), the Potency was 50.1 µM (active). Consider `CCC(=O)N1CCc2cc(S(=O)(=O)NC(Cc3ccccc3)C(=O)NCc3ccc(C)cc3)ccc21` (centres undefined), for which the Potency entry is “inactive”. Turning to `CCCOc1ccc(CN(CCO)CCO)cc1C(=O)OC`, the Potency entry is “inactive”. On to `COc1ccc(Cc2nc3ccc(C(=O)NCc4ccccc4Cl)cc3o2)cc1`, for which the Potency result was “inactive”.

As to `Cc1ccc2c(c1)=C/C(=C\c1c(O)[nH]c(=O)[nH]c1=O)C(=O)N=2`, the Potency is 14.1 µM (active). Next, `CCOC(=O)c1ccc(CN(Cc2ccccc2)S(=O)(=O)c2ccc(Cl)cc2)cc1`: “inactive”; `COc1ccc(Cc2nc3ccc(C(=O)NCc4ccccc4C)cc3o2)cc1`: “inactive”.

As to `Cc1cc(C)c2c(n1)nn1c(-n3ccnc3)cc(C)nc21`, the Potency is 35.5 µM (active). Consider `Oc1cc2c(cc1CN1CCN(c3ccccc3)CC1)OCO2`, for which the Potency was 1.58 µM (active). Consider `O=C(Nc1ccc(CN2CCOCC2)cc1)c1cc(Cl)ccc1Cl`, for which the Potency entry was “inactive”. `COc1ccccc1NC(=O)[C@H](COCc1ccccc1)NC(=O)OC(C)(C)C`: the Potency entry is “inactive”. Consider `CCCCS(=O)(=O)c1oc(-c2cccs2)nc1S(=O)(=O)c1ccccc1`, for which the Potency is 0.501 µM (active). `C/C(=N/Nc1nc(-c2ccccc2)c(CC(=O)O)s1)c1ccccc1`: the Potency is 0.316 µM (active).

As for `Cc1ccc(CN2CCN(Cc3cn(C)nc3-c3ccccc3)CC2CCO)o1` (centres undefined), the Potency result is “inactive”. In the case of `CCCN1CCN(CCCNC(=O)Cn2nc(CC)n3c(cc4occc43)c2=O)CC1`, the Potency entry is “inactive”. With `O=C(CCCCn1c(=O)[nH]c2ccccc2c1=O)NCc1ccc2c(c1)OCO2` the figure was 2.51 µM (active); with `O=C(NCc1ccco1)C(c1ccncc1)N(C(=O)Cn1nnc2ccccc21)c1ccccc1` (centres undefined), “inactive”; with `Cc1c2cnn(-c3ccccc3)c(=O)c2c(C)n1C(C)C(=O)Nc1ccc(Br)cc1F` (centres undefined), “inactive”.

`CCC(=O)Nc1ccccc1-c1nc2ccccc2n(CC(=O)Nc2ccc(C)c(C)c2)c1=O`: the Potency result was “inactive”. Take `CCOc1ccccc1CNC(=O)Nc1cn(CC(C)C)c(=O)c2ccccc12`: the Potency entry is “inactive”. Regarding `COc1ccccc1NC(=O)CSC1=Nc2ccccc2C2=NC(CC(=O)NCc3cccs3)C(=O)N12` (centres undefined), the Potency entry was “inactive”. `COc1ccccc1NC(=O)CN1C(=O)c2ccccc2Sc2ccc(C(=O)N3CCCC3)cc21`: the Potency entry was “inactive”.

Take `COc1ccccc1NC(=O)c1cc(C2CC2)nc2c1c(C)nn2-c1ccc(C)cc1`: the Potency entry was “inactive”. `N#C/C(=C\c1ccccc1F)c1nc2ccccc2c(=O)[nH]1`: the Potency entry was “inactive”.

For `O=C(Nc1ccc(F)cc1)C1CCN(C(=O)c2ccc([N+](=O)[O-])cc2)CC1`, the Potency result is “inactive”.

`N#Cc1cccc(CN2CCC(=O)N(CCO)CC2)c1`: the Potency result is “inactive”. With `O=C(NC1CCCCC1)C1c2ccccc2C(=O)N1Cc1ccco1` (centres undefined) the figure was 39.8 µM (active); with `Brc1cc(/C=N/n2cnnc2)oc1Br`, “inactive”.
